For 1 sequence, binding signal results are on record in publication PMC7862700, “An all-to-all approach to the identification of sequence-specific readers for epigenetic DNA modifications on cytosine”.

What all share (assay): DAPPL (digital affinity profiling via proximity ligation, sequencing); 10 mM Tris-HCl pH 7.5, 50 mM NaCl, 1 mM DTT, 4% glycerol, room temperature, 30 min; GST-TFs on glutathione beads, 16-mer random dsDNA library, 0.1% formaldehyde crosslink after washing; high values mean tight binding
One assay concerns the target T1, FEV (Homo sapiens, UniProt Q99581 1-238).
T1 sequence: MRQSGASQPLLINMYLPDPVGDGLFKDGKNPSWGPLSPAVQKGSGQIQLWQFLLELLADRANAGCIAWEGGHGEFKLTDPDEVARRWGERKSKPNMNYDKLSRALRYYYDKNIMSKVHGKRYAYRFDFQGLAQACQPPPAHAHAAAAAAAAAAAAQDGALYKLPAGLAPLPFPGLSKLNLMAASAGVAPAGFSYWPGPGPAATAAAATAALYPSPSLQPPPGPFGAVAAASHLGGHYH
The conditions noted are these: protein: recombinant; tags: N-terminal GST; dsDNA, one strand shown. The gist of the method: (§1)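 Each value of binding signal is a hexamer's read frequency for a factor divided by the same hexamer's frequency in the tag-only sample. Barcoded, bead-captured GST fusions of human transcription factors made in yeast were pooled with that sample and incubated with 200 nmole of a random double-stranded 16-mer DNA library in Tris/NaCl/DTT/glycerol buffer at room temperature for 30 min. Washing, 0.1% formaldehyde crosslinking, proximity ligation, PCR and Illumina NextSeq500 sequencing followed.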

For a further assay, the target named is ETV5 (Homo sapiens, UniProt P41161 1-510). The conditions noted are these: protein: recombinant; tags: N-terminal GST; dsDNA, one strand shown. The gist of the method: as §1
The target in a further assay is HSF1 (Homo sapiens, UniProt Q00613 1-529). The conditions noted are these: protein: recombinant; tags: N-terminal GST; chain copies: 3; dsDNA, one strand shown. The gist of the method: as §1
The next assay has as its target T2, SPIC (Homo sapiens, UniProt Q8N5J4 1-248).
T2 sequence: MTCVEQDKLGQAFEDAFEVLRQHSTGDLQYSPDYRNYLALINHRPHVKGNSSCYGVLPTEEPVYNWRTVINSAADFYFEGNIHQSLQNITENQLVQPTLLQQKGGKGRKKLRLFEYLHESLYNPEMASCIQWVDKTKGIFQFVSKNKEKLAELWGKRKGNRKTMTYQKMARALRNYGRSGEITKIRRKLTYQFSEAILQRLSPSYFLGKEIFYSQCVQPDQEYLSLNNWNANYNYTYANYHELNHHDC
The conditions noted are these: protein: recombinant; tags: N-terminal GST; dsDNA, one strand shown. Put shortly:
as §1

For the next assay, the target named is ELF4 (Homo sapiens, UniProt Q99607 1-663). The conditions noted are these: protein: recombinant; tags: N-terminal GST; dsDNA, one strand shown. Put shortly:
as §1

In the next assay the target is T3, ELK4 (Homo sapiens, UniProt P28324-2 1-405).
T3 sequence: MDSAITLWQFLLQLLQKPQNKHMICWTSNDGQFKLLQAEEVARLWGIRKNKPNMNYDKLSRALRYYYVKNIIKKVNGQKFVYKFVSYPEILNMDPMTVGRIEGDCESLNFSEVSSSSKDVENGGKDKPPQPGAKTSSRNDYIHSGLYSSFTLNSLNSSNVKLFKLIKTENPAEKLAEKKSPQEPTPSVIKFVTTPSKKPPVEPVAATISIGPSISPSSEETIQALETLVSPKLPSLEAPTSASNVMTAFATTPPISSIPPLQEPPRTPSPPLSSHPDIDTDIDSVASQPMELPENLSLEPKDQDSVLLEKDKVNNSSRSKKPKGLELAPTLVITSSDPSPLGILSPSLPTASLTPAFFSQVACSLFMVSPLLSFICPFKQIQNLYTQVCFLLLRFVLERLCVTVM
The conditions noted are these: protein: recombinant; tags: N-terminal GST; dsDNA, one strand shown. The gist of the method: as §1

In another assay the target is T4, ETV2 (Homo sapiens, UniProt O00321 1-342).
T4 sequence: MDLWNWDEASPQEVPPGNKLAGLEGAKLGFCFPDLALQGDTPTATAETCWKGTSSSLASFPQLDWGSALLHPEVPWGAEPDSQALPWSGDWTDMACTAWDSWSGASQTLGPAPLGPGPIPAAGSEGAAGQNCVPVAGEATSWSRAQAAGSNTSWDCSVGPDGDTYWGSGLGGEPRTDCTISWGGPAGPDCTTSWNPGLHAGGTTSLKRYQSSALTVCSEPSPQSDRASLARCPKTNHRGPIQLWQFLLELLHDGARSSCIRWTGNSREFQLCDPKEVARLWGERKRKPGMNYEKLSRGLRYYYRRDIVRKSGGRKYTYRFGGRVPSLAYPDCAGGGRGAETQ
The conditions noted are these: protein: recombinant; tags: N-terminal GST; dsDNA, one strand shown. Put shortly: as §1

The next assay deals with T5, ELF3 (Homo sapiens, UniProt P78545 1-371).
T5 sequence: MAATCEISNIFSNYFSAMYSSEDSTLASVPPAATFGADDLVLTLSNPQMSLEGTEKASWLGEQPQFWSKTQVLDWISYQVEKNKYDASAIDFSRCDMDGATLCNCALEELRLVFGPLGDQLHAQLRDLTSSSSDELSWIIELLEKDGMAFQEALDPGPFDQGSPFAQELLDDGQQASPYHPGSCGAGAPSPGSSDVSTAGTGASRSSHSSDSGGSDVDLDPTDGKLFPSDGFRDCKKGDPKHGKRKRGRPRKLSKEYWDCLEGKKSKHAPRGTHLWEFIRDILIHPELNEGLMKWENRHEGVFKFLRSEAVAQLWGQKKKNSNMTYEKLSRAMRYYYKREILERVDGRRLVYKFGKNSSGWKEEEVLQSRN
The conditions noted are these: protein: recombinant; tags: N-terminal GST; dsDNA, one strand shown. The gist of the method: as §1

The next assay has as its target CRX (Homo sapiens, UniProt O43186 1-299). The conditions noted are these: protein: recombinant; tags: N-terminal GST; dsDNA, one strand shown. Put shortly: as §1
The target of another assay is ETV1 (Homo sapiens, UniProt P50549 1-477). The conditions noted are these: protein: recombinant; tags: N-terminal GST; dsDNA, one strand shown. Put shortly: as §1
A further assay deals with T6, ERF (Homo sapiens, UniProt P50548 1-548).
T6 sequence: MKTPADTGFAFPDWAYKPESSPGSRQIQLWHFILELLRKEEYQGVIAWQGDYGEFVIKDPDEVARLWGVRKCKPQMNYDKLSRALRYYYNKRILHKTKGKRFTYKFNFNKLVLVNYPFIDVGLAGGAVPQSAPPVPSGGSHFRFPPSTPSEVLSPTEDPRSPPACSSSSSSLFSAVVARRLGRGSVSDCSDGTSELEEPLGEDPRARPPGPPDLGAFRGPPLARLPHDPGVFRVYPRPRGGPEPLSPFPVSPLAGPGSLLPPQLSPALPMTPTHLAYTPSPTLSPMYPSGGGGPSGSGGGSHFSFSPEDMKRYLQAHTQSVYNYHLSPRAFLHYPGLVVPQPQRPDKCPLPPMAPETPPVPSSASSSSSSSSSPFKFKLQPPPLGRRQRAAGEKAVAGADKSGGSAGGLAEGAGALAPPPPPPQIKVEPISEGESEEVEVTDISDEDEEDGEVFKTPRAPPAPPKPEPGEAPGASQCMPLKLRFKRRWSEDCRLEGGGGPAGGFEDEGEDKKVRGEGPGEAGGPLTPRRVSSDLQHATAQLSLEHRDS
The conditions noted are these: protein: recombinant; tags: N-terminal GST; dsDNA, one strand shown. The gist of the method: as §1

The next assay concerns the target T7, ETV3L (Homo sapiens, UniProt Q6ZN32 1-361).
T7 sequence: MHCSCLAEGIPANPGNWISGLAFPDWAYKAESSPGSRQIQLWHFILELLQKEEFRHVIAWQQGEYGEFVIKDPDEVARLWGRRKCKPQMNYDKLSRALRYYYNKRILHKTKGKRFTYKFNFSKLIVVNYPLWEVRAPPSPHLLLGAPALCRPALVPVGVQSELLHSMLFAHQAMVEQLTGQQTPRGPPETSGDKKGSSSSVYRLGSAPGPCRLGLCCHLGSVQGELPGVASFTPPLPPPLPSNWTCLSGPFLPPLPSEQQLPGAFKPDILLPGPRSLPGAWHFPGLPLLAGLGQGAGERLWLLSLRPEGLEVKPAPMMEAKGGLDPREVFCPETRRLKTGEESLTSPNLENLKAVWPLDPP
The conditions noted are these: protein: recombinant; tags: N-terminal GST; dsDNA, one strand shown. The gist of the method: as §1

The next assay concerns the target T8, ETS2 (Homo sapiens, UniProt P15036 1-469).
T8 sequence: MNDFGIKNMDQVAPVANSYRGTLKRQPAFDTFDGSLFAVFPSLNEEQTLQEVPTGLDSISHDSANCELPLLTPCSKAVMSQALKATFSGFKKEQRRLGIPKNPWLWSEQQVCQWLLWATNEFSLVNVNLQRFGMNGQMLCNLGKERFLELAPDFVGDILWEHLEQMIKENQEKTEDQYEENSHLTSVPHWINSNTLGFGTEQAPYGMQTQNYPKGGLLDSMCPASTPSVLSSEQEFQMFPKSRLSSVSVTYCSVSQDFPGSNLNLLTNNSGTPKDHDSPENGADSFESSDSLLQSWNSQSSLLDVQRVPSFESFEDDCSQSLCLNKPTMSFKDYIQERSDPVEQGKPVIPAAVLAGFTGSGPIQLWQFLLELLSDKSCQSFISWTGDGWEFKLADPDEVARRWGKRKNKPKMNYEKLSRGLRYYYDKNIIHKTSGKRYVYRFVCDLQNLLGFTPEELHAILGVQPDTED
The conditions noted are these: protein: recombinant; tags: N-terminal GST; dsDNA, one strand shown. The gist of the method: as §1

The next assay has as its target T9, SPDEF (Homo sapiens, UniProt O95238 1-335).
T9 sequence: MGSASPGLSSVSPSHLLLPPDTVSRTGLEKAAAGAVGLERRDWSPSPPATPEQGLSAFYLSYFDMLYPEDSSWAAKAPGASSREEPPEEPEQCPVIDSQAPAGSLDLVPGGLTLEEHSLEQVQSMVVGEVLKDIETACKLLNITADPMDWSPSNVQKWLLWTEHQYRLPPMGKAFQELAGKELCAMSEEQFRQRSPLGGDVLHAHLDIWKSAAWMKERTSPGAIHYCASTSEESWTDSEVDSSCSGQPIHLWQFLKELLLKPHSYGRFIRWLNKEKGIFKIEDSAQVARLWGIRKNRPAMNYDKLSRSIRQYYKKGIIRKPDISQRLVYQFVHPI
The conditions noted are these: protein: recombinant; tags: N-terminal GST; dsDNA, one strand shown. The gist of the method:
as §1

For another assay, the target named is T10, ETV7 (Homo sapiens, UniProt Q9Y603 1-341).
T10 sequence: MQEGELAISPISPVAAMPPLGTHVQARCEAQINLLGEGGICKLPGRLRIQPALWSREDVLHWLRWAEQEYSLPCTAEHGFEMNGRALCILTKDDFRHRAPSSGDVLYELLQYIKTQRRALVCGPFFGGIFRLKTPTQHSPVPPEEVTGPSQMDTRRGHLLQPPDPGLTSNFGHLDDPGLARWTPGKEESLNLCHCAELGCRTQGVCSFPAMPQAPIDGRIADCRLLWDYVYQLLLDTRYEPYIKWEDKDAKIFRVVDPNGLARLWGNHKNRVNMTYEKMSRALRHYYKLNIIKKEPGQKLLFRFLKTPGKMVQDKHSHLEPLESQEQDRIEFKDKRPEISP
The conditions noted are these: protein: recombinant; tags: N-terminal GST; dsDNA, one strand shown. The gist of the method: as §1

The next assay addresses T11, ELF5 (Homo sapiens, UniProt Q9UKW6-2 1-255).
T11 sequence: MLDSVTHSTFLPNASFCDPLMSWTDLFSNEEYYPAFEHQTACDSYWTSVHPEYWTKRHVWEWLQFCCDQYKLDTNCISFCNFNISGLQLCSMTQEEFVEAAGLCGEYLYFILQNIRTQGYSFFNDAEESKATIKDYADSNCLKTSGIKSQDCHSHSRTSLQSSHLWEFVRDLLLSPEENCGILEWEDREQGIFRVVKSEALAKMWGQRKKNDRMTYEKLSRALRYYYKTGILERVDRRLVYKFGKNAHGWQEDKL
The conditions noted are these: protein: recombinant; tags: N-terminal GST; dsDNA, one strand shown. Put shortly: as §1

A further assay concerns the target T12, ETV3 (Homo sapiens, UniProt P41162-2 1-143).
T12 sequence: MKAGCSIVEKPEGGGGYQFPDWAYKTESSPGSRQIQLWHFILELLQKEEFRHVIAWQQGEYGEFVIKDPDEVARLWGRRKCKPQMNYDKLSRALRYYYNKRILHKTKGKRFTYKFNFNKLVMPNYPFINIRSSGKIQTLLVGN
The conditions noted are these: protein: recombinant; tags: N-terminal GST; dsDNA, one strand shown. Put shortly: as §1

The target of the next assay is ETV6 (Homo sapiens, UniProt P41212 1-452). The conditions noted are these: protein: recombinant; tags: N-terminal GST; dsDNA, one strand shown. Put shortly: as §1
Sequence of ETV6 (P41212 whole entry): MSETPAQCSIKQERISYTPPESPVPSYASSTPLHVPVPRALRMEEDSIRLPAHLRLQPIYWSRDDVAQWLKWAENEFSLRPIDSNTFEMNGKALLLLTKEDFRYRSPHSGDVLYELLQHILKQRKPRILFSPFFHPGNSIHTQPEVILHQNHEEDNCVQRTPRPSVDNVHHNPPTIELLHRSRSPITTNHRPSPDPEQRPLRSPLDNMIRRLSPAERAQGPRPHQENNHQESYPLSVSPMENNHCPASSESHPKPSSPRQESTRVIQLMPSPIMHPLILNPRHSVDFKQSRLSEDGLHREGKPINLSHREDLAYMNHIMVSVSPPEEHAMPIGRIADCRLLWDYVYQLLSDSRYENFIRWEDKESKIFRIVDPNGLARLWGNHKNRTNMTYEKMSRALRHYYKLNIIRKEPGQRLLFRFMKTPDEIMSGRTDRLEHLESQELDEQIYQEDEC

Sequence of ETV5 (P41161 whole entry): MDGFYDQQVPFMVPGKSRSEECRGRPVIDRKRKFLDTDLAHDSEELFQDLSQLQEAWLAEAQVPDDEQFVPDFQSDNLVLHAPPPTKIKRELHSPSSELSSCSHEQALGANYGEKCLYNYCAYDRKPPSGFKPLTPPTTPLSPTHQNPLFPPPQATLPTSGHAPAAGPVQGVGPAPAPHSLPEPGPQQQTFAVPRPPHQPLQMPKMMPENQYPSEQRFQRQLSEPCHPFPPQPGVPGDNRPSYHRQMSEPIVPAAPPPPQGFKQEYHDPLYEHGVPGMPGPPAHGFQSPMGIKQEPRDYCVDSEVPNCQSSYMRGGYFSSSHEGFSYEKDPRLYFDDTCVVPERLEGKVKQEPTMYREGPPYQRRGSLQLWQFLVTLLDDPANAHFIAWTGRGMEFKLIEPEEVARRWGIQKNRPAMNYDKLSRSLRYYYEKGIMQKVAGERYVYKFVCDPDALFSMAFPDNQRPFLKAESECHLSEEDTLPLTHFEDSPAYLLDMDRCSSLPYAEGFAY
Sequence of ELF4 (Q99607 whole entry): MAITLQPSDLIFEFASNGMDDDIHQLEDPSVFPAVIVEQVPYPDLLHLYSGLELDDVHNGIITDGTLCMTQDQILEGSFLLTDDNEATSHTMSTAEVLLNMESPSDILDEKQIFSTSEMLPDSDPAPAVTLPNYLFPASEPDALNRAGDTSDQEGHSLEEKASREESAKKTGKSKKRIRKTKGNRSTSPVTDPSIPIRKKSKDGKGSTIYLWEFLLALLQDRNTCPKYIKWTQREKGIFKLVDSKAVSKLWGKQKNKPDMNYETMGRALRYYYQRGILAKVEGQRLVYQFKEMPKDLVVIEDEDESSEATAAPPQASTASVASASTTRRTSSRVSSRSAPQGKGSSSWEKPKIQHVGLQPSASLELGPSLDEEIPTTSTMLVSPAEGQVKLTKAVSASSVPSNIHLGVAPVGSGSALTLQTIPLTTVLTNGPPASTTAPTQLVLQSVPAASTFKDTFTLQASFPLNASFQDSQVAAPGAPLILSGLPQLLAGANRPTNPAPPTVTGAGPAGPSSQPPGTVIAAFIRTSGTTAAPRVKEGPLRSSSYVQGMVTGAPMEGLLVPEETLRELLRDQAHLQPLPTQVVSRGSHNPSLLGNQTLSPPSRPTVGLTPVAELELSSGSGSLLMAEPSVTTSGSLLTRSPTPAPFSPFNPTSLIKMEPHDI
Sequence of ETV1 (P50549 whole entry): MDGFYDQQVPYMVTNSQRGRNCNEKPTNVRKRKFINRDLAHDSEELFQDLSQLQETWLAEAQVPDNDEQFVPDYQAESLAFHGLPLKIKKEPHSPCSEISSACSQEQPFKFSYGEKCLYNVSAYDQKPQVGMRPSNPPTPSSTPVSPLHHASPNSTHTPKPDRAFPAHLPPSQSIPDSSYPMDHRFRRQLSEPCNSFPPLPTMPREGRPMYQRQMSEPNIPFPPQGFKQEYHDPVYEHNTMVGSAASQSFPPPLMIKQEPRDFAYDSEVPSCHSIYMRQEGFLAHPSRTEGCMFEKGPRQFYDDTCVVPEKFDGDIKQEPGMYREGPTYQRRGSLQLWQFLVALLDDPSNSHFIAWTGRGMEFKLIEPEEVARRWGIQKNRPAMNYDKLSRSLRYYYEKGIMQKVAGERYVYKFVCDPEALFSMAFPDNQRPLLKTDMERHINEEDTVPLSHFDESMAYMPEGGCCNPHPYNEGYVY
Sequence of CRX (O43186 whole entry): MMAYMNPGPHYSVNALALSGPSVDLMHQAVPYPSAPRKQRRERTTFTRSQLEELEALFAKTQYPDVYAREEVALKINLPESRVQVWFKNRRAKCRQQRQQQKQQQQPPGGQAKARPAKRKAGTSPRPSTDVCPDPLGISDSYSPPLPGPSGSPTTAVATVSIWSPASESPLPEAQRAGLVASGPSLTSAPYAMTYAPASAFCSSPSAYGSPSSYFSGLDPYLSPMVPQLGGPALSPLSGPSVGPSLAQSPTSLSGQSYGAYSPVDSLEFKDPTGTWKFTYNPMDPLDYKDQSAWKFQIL
Sequence of HSF1 (Q00613 whole entry): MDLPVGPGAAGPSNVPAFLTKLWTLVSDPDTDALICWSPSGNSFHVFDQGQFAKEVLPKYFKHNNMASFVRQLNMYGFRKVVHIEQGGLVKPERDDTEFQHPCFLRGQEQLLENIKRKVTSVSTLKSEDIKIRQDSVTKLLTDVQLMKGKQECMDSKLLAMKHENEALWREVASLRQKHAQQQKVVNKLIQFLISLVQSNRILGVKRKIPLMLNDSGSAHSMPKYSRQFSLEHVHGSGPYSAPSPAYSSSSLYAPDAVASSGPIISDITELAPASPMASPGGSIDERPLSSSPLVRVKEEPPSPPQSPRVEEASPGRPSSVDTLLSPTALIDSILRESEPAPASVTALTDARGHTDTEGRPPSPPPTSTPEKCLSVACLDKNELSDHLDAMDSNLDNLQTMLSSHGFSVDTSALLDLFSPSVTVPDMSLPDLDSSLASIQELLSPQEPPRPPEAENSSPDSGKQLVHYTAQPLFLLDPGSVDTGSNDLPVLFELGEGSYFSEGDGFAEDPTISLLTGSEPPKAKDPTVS

As for GCTCCG, the binding signal is 1.42 fold enrichment (6-mer frequency, TF over GST control) in the assay with FEV; 1.33 fold enrichment (6-mer frequency, TF over GST control) in the assay with ETV5; 1.2 fold enrichment (6-mer frequency, TF over GST control) with HSF1; 1.54 fold enrichment (6-mer frequency, TF over GST control) in the assay with SPIC; 1.39 fold enrichment (6-mer frequency, TF over GST control) with ELF4; 1.33 fold enrichment (6-mer frequency, TF over GST control) with ELK4. The binding signal is 1.32 fold enrichment (6-mer frequency, TF over GST control) with ETV2; 1.32 fold enrichment (6-mer frequency, TF over GST control) in the assay with ELF3; 1.07 fold enrichment (6-mer frequency, TF over GST control) with CRX; 1.27 fold enrichment (6-mer frequency, TF over GST control) in the assay with ETV1; 1.26 fold enrichment (6-mer frequency, TF over GST control) in the assay with ERF; 1.33 fold enrichment (6-mer frequency, TF over GST control) with ETV3L. Besides, the binding signal with ETS2 is 1.33 fold enrichment (6-mer frequency, TF over GST control); with SPDEF it was 1.34 fold enrichment (6-mer frequency, TF over GST control); with ETV7 it was 1.27 fold enrichment (6-mer frequency, TF over GST control); in the assay with ELF5, 1.25 fold enrichment (6-mer frequency, TF over GST control); in the assay with ETV3, 1.2 fold enrichment (6-mer frequency, TF over GST control); with ETV6 it was 1.19 fold enrichment (6-mer frequency, TF over GST control).
